# From PubChem BioAssay (NCI)
# Compounds without any hit were thinned out: in the full panel of roughly 83,000, 20% have a hit.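 Negative percent growth values reflect cell death: -40 means 40% of the cells present at the start died, and -100 means all died.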 A number with no mark means an inactive call. Active and inactive are the calls of the source. Rule for the calls: active = growth percent below 10; inactive = the rest.
# Tests used:
# Assay in all cases: NCI-60 one-dose screen, 48 h (100 = growth as untreated, 0 = no growth, -100 = all killed)
# [1] = test system: SK-MEL-2 melanoma; settings: 10 µM unless noted
# [2] = test system: EKVX NSCLC; settings: 10 µM unless noted
# [3] = test system: SN12C renal; settings: 10 µM unless noted
# [4] = test system: UO-31 renal; settings: 10 µM unless noted
# [5] = test system: TK-10 renal; settings: 10 µM unless noted
# [6] = test system: ACHN renal; settings: 10 µM unless noted
# [7] = test system: CAKI-1 renal; settings: 10 µM unless noted
# [8] = test system: A498 renal; settings: 10 µM unless noted
# [9] = test system: CCRF-CEM leukemia; settings: 10 µM unless noted
# [10] = test system: MOLT-4 leukemia; settings: 10 µM unless noted
# [11] = test system: SR leukemia; settings: 10 µM unless noted
# [12] = test system: RPMI-8226 leukemia; settings: 10 µM unless noted
# [13] = test system: OVCAR-8 ovarian; settings: 10 µM unless noted
# [14] = test system: OVCAR-5 ovarian; settings: 10 µM unless noted
# [15] = test system: OVCAR-4 ovarian; settings: 10 µM
# [16] = test system: SK-OV-3 ovarian; settings: 10 µM unless noted
# [17] = test system: IGROV1 ovarian; settings: 10 µM unless noted
# [18] = test system: OVCAR-3 ovarian; settings: 10 µM unless noted
# [19] = test system: HS 578T breast; settings: 10 µM unless noted
# [20] = test system: NCI/ADR-RES ovarian; settings: 10 µM unless noted
Compound,growth [1],growth [2] [%],growth [3] [%],growth [4],growth [5] [%],growth [6] [%],growth [7],growth [8],growth [9],growth [10],growth [11],growth [12],growth [13] [%],growth [14] [%],growth [15],growth [16],growth [17],growth [18],growth [19],growth [20] [%]
COCCCNc1nc(NC(=O)c2cc(Br)cc(C(F)(F)F)c2)cc(-c2cccnc2)n1,80.6%,96,89.1,60.6%,95.8,87.4,81.4%,76.2%,80.8%,80.1%,83.4%,65.6%,87.5,100,92.3%,92.2%,91.3%,109%,83%,99.5
COC(=O)[C@H](CC(C)C)NC(=O)NC(=O)NC(=O)CI,78.8%,94.8,76.5,-76.3% (active),72.3,37,-69.2% (active),82.8%,-46.3% (active),4.18% (active),-51% (active),61.6%,73.3,86.9,59%,92.4%,62%,-74.1% (active),106%,92.2
Nc1nc(N)c2c(n1)NC(c1ccc(F)cc1)C1CCc3ccccc3C1=N2 (stereo not given),97.7%,45.3,63.1,59.7%,36.3,49.7,44.8%,58.1%,35.9%,19.9%,9.32% (active),42.3%,70.4,110,36%,63.9%,83.6%,48.2%,84.1%,43.7
CC1(C(=O)O)CCC(N)(C(=O)O)C1(C)C (stereo not given),110%,112,107,86.5%,101,116,114%,87.7%,89.7%,100%,105%,91.9%,111,115,104%,97%,108%,102%,127%,118
COc1cc(OC)cc(C(=O)Nc2cc(-c3cccnc3)nc(NCCCN3CCOCC3)n2)c1,84.1%,103,86.4,53.6%,95.5,103,101%,83.3%,90.8%,82.3%,57.9%,79.1%,91.8,100,117%,93.9%,97.4%,105%,69%,95.4
Clc1ccccc1/C=N\Nc1ccccn1,92.8%,76.2,92.2,66.8%,66.7,87.7,80.2%,110%,95.1%,83.5%,90.5%,93.1%,90.1,104,68%,84.1%,64%,94.1%,99.4%,91.1
O=C(CCN1CCCCC1)c1ccc2ccccc2c1,102%,112,96.7,77.1%,94.5,116,98.1%,93.5%,92.3%,108%,103%,77.5%,99.9,117,114%,105%,104%,98.6%,104%,109
O=C(Nc1ccc(Cl)c(C(F)(F)F)c1)Nc1ccc(-c2cccnc2)cc1N1CCC(CO)CC1,-10.3% (active),37.2,31,21.9%,22.2,17.3,34.3%,14.3%,9.72% (active),4.83% (active),2.35% (active),12.1%,26.8,39.4,43.8%,32.6%,61.4%,38%,34.4%,26.2
Cn1cc(-c2noc(-c3cn(C)c4ncc(F)cc34)n2)c2cc(Br)ccc21,103%,58.4,60.2,79.8%,46.5,40.3,53.5%,91.9%,80.8%,71.1%,37.1%,87.9%,55.2,64.4,-40.3% (active),84.4%,73.3%,38.5%,58.7%,61.5
O=C(CSc1nccc(Nc2ccc(S(=O)(=O)Nc3ccccn3)cc2)n1)c1ccc(Cl)cc1,97.8%,101,90.7,71.3%,109,89.8,83%,115%,-44.8% (active),81.4%,75.5%,71.3%,84.2,111,80.2%,95.4%,77.9%,95.8%,89.1%,103
Cc1cc(C)nc(SCC(=O)Nc2cccc(N=Cc3ccccc3O)c2)n1,114%,97.9,96.5,76.7%,106,99.2,81.4%,82.5%,88.6%,98.9%,109%,96.9%,103,100,86.1%,94.5%,108%,105%,97.2%,100
Cc1cc(C)c(-c2cc(O)c(-c3c(C)cc(C)cc3C)cc2O)c(C)c1,66%,53.9,65.5,62.1%,56.3,38.3,40.4%,5.72% (active),18.5%,47.9%,19.9%,42.3%,49.4,50.7,58.9%,4.25% (active),70.3%,-25.7% (active),11.9%,57.9
O=C(O)c1cn(C2CC2)c2cc(N3CCN(Cc4c(O)ccc5ccccc45)CC3)c(F)cc2c1=O,73.8%,60.4,30.3,40.1%,61.4,53.9,4.12% (active),-16.6% (active),67.7%,31.6%,1.76% (active),73.5%,16.8,40.8,18.2%,48.4%,32.1%,-44.1% (active),-6.63% (active),45.4
CCCn1ccnc1C(O)c1ccc(OCc2ccccc2)c(OC)c1 (stereo not given),91.3%,89.3,92.3,63.7%,77.8,93.6,74.8%,102%,94%,98.5%,96.1%,93.9%,96.7,93.3,96.5%,87.7%,96.9%,95.7%,109%,91.3
Cn1cc(-c2noc(-c3cn(C)c4ncc(Br)cc34)n2)c2cc(Cl)ccc21,82.4%,62.7,50.5,71.8%,64.7,31.8,50.8%,84.8%,68.6%,67.7%,44.3%,87.6%,99.7,70.5,-25.7% (active),62.8%,54.2%,44.2%,65.8%,58.5
CC(C)CCSC1=CC(=O)c2ccccc2C1=O,83.1%,81,90.2,-63.5% (active),103,11.2,21.1%,98.4%,0.242% (active),16%,6.01% (active),-62.3% (active),56.4,112,-50.6% (active),104%,-35.3% (active),-57.5% (active),74%,76.3
